# Measured values as given in the supplement of paper PMC10037445.
# In all, about 2,900 compounds were measured (“IRF Lucia reporter activity, fold change vs agonist alone”: median about 0.9, highest 2% from about 2.8 on). The full list was thinned out, with the highest values kept by preference.
# Legend:
# [1] = test system: RAW-Dual; assay: IRF Lucia reporter activity, fold change vs agonist alone; higher = enhanced IRF activity; details: library stock concentration (final ~1000-fold dilution): 10 mM, agonist: MPLA (TLR4) […]
# How it was run: (§1)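 RAW-Dual macrophages (50,000 cells/well in DMEM, 384-well plates) received 50 nL of library stock by pin tool, then a PRR agonist 1 h later, and were kept at 37 °C, 5% CO2. After 20 hours, supernatant was read for IRF by QuantiLuc luminescence and for NF-κB by QuantiBlue absorbance at 620 nm. Reporter activity is fold change over agonist-alone wells. Cytotoxic wells had IncuCyte confluency below 70% of agonist controls in both mask sets.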
# [2] = test system: RAW-Dual; assay: IRF Lucia reporter activity, fold change vs agonist alone; cytotoxicity flag (confluency mask): not cytotoxic; higher = enhanced IRF activity; details: library stock concentration (final ~1000-fold dilution): 10 mM
# How it was run: as §1
# [3] = test system: RAW-Dual; assay: IRF Lucia reporter activity, fold change vs agonist alone; cytotoxicity flag (confluency mask): cytotoxic (confluency <70% of control); higher = enhanced IRF activity; details: library stock concentration (final ~1000-fold dilution): 10 mM
# How it was run: as §1
# [4] = cytotoxicity flag (confluency mask): not cytotoxic
# [5] = agonist: 3'3'-cGAMP (STING) 10 ug/mL
smiles,measurement,setting,value
CCC(C)C(NC(=O)C(C(C)CC)N(C)C(C)=O)C(=O)NC(=O)C(NC(CC(C)C)C(=O)C1(C)CO1)C(C)O (stereo not drawn),IRF Lucia reporter activity,[1]; [4],2.09
same,IRF Lucia reporter activity,[2]; [5],1.55
same,IRF Lucia reporter activity,[2]; agonist: LPS (TLR4) 0.1 ug/mL,4.46
COc1cc2c(cc1OC)C(Cc1ccc(O)c(Oc3cc4c(cc3OC)CCN(C)C4Cc3ccc(O)cc3)c1)N(C)CC2.[O-][Cl+3]([O-])([O-])O (stereo not drawn),IRF Lucia reporter activity,[2]; [5],0.0548
same,IRF Lucia reporter activity,[2]; agonist: LPS (TLR4) 0.1 ug/mL,0.74
Cc1sc2c(c1C)C(c1ccc(Cl)cc1)=NC(CC(=O)OC(C)(C)C)c1nnc(C)n1-2 (stereo not drawn),IRF Lucia reporter activity,[1]; cytotoxicity flag (confluency mask): cytotoxic (confluency <70% of control),0.122
same,IRF Lucia reporter activity,[3]; [5],0.193
same,IRF Lucia reporter activity,[3]; agonist: LPS (TLR4) 0.1 ug/mL,0.185
CC(C)c1ccc2c(c1O)CCC1C3=C(CCC21C)C(=O)OC3 (stereo not drawn),IRF Lucia reporter activity,[2]; [5],0.917
same,IRF Lucia reporter activity,[2]; agonist: LPS (TLR4) 0.1 ug/mL,1.25
CCC12C=CCN3CCC4(c5ccc(OC)cc5N(C)C4C(O)(C(=O)OC)C1OC(C)=O)C32 (stereo not drawn),IRF Lucia reporter activity,[1]; [4],1.06
same,IRF Lucia reporter activity,[2]; [5],0.891
same,IRF Lucia reporter activity,[2]; agonist: LPS (TLR4) 0.1 ug/mL,1.25
